For orientation: AC50 means the concentration at which the activity in the assay is half-maximal.

Drawing on PubChem BioAssay (EPA / NIEHS), this text covers outcome and AC50 for ten compounds.

Results filed as inconclusive are left out. Activity calls are given as the source filed them. Rule for the calls, unless noted: active = hit-call score of the fitted dose curve at least 0.9, where 1 is the maximum; inconclusive = response in the unintended direction; inactive = score below 0.9.

For test [1], the target named is Nuclear receptor subfamily 1 group I member 3 (Homo sapiens) (UniProt Q14994). The experiment in a line: ATG_CAR_TRANS: Attagene TRANS-FACTORIAL HepG2 Assay for human Constitutive Androstane Receptor (CAR) (AID 2282969).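 Note: activators raise reporter mRNA above DMSO so AC50 marks induction.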 Conditions: HepG2 Attagene TRANS-FACTORIAL CAR reporter. The method in brief: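 Readout is reporter mRNA induction, quantified by fluorescent primer extension and capillary electrophoresis after RT-PCR. Cells were HepG2 transiently carrying chimeric NR-Gal4 constructs with GAL4-UAS reporters, treated for 24 h; activity scored upward from DMSO.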
Sequence of Nuclear receptor subfamily 1 group I member 3 (Homo sapiens) (Q14994 whole entry, looked up, the tested form may be a part): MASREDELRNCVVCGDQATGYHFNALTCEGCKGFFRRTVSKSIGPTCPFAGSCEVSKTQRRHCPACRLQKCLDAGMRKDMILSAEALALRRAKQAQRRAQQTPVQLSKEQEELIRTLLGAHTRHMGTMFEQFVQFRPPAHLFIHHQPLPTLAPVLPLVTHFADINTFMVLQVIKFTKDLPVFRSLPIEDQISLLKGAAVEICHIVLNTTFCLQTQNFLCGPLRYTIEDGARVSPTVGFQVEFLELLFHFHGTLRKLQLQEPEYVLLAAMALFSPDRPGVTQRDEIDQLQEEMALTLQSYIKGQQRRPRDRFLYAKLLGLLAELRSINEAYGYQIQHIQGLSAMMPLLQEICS

Test [2] concerns the target X-box-binding protein 1 (Homo sapiens) (UniProt P17861). The experiment in a line: ATG_Xbp1_CIS: Attagene CIS-FACTORIAL HepG2 Assay for human X-box Binding Protein 1 (XBP1) (AID 2282972; active = hit-call score of the fitted dose curve at least 0.9, where 1 is the maximum; inactive = score below 0.9). To be noted: HepG2 XBP1 cis-element reporter, Attagene multiplex; actives raise or lower the signal. The method in brief:
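HepG2, transient MRTU transfection (cis-promoter driven), 24 h compound exposure. Total RNA → oligo(dT) RT → PCR → 6-FAM labeling → HpaI cut → CE. Bidirectional fit vs DMSO.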

Test [3] has as its target Androgen receptor (Homo sapiens) (UniProt P10275). Kind of test: ATG_AR_TRANS: Attagene TRANS-FACTORIAL HepG2 Assay for human Androgen Receptor (AR) (AID 2282973). To be noted: HepG2 Attagene TRANS-FACTORIAL AR reporter transcription. The method in brief: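 Readout is reporter transcript abundance, quantified by fluorescent RT-PCR products separated on capillary electrophoresis. Human HepG2 liver cells carried transiently transfected NR-Gal4 chimera plus GAL4-UAS reporter constructs and were dosed for 24 h; activity scored upward versus DMSO.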

In test [4] the target is Estrogen-related receptor gamma (Homo sapiens) (UniProt P62508). Kind of test: ATG_ERRg_TRANS: Attagene TRANS-FACTORIAL HepG2 Assay for human Estrogen-Related Receptor gamma (ERRg) (AID 2282977).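 Note: hits increase reporter signal over DMSO so potencies reflect activators.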 To be noted: HepG2 Attagene TRANS reporter, ERRg transactivation. The method in brief: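 Transient HepG2 transfectants, 24 h compound exposure, GAL4-UAS reporter mRNA by RT-PCR/6-FAM labelling/capillary electrophoresis; positive direction vs DMSO.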
Sequence of Estrogen-related receptor gamma (Homo sapiens) (P62508 whole entry, looked up, the tested form may be a part): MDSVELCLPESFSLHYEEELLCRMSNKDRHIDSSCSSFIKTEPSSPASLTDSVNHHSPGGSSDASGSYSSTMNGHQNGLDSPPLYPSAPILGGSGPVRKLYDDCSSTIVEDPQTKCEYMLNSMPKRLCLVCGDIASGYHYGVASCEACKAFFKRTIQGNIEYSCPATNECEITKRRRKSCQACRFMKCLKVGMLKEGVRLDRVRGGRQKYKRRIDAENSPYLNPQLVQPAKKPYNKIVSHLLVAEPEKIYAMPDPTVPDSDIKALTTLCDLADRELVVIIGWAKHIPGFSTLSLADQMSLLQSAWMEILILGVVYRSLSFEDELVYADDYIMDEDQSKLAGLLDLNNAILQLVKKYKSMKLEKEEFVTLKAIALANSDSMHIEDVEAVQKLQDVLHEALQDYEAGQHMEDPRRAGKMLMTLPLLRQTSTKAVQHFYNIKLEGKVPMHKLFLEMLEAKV

The target in test [5] is Oxysterols receptor LXR-alpha (Homo sapiens) (UniProt Q13133). Kind of test: ATG_LXRa_TRANS: Attagene TRANS-FACTORIAL HepG2 Assay for human Liver X Receptor alpha (LXRa) (AID 2282980). Conditions: HepG2 Attagene TRANS reporter, LXRa transactivation. The method in brief:
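Read-out: reporter transcript levels by RT-PCR plus capillary electrophoresis, fluorescence intensity. Transiently transfected HepG2, exogenous NR-GAL4 chimera, GAL4-UAS reporters; 24 h compound exposure. Activity = increase over DMSO negative control.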

Test [6] concerns the target Oxysterols receptor LXR-beta (Homo sapiens) (UniProt P55055). Kind of test: ATG_LXRb_TRANS: Attagene TRANS-FACTORIAL HepG2 Assay for human Liver X Receptor beta (LXRb) (AID 2282981). Conditions: HepG2 Attagene TRANS GAL4-LXRb reporter, mRNA. An outline of the steps:
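Cells: HepG2, transiently transfected with GAL4-UAS reporter units plus LXRb-Gal4 fusion. Treatment: 24 h. Detection: reporter mRNA by RT-PCR, 6-FAM labelling, HpaI digestion, capillary electrophoresis.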

The nature of test [7]: ATG_M_06_TRANS: Attagene TRANS-FACTORIAL HepG2 Assay for M06 Transcription Factor (Internal Marker) (AID 2282983). To be noted: HepG2 Attagene TRANS M06 internal marker reporter. The method in brief: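 After a 24 h chemical treatment of transfected HepG2, RNA underwent DNase I treatment, reverse transcription and reporter-specific PCR; labelled, HpaI-digested products were sized by capillary electrophoresis. Signal increase relative to DMSO defined activity.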

In test [8] the target is Nuclear receptor subfamily 4 group A member 2 (Homo sapiens) (UniProt P43354). Kind of test: ATG_NURR1_TRANS: Attagene TRANS-FACTORIAL HepG2 Assay for human Nuclear Receptor Related Protein 1 (NURR1) (AID 2282985). To be noted: HepG2 Attagene TRANS reporter, mRNA readout. An outline of the steps:
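Cells: HepG2, transiently transfected. Exposure: 24 h. Detection: fluorescence of labelled RT-PCR products separated by capillary electrophoresis; upward fit versus DMSO.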

For test [9], the target named is Transcriptional activator Myb (Homo sapiens) (UniProt P10242). The experiment in a line: ATG_Myb_CIS: Attagene CIS-FACTORIAL HepG2 Assay for human Myeloblastosis (Myb) Proto-Oncogene Transcription Factor (AID 2282986; active = hit-call score of the fitted dose curve at least 0.9, where 1 is the maximum; inactive = score below 0.9). To be noted: HepG2 Attagene CIS-FACTORIAL Myb reporter transcription; actives raise or lower the signal. The method in brief:
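Reporter mRNA is quantified by RT-PCR and capillary electrophoresis 24 h after dosing HepG2 cells transfected with cis-regulated reporter units, which track endogenous transcription factor activity. Gain and loss of signal are fitted versus DMSO baseline.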

For test [10], the target named is Nuclear respiratory factor 1 (Homo sapiens) (UniProt Q16656). Kind of test: ATG_NRF1_CIS: Attagene CIS-FACTORIAL HepG2 Assay for human Nuclear Respiratory Factor 1 (NRF1) Orphan Gene (AID 2282987; active = hit-call score of the fitted dose curve at least 0.9, where 1 is the maximum; inactive = score below 0.9). Conditions: HepG2 NRF1 cis-element reporter, Attagene multiplex; actives raise or lower the signal. The method in brief:
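Endogenous NRF1-driven reporter transcription in transfected HepG2 cells after 24 h treatment. Readout: RT-PCR products, 6-FAM labelled and resolved by capillary electrophoresis; changes fitted both directions relative to DMSO.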

A short description of test [11]: ATG_NFI_CIS: Attagene CIS-FACTORIAL HepG2 Assay for human Nuclear Factor I (NFI) (AID 2282989; active = hit-call score of the fitted dose curve at least 0.9, where 1 is the maximum; inactive = score below 0.9). To be noted: HepG2 cis-regulatory reporter, NFI response element transcription; actives raise or lower the signal. The method in brief:
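After transient transfection of HepG2 with cis-promoter reporter constructs and 24 h dosing, RNA is reverse-transcribed, amplified, 6-FAM end-labelled and HpaI-digested before capillary analysis. Bidirectional curve fitting against DMSO.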

Test [12] addresses Myc proto-oncogene protein (Homo sapiens) (UniProt P01106). The experiment in a line: ATG_Myc_CIS: Attagene CIS-FACTORIAL HepG2 Assay for human Myelocytomatosis (Myc) Proto-Oncogene Transcription Factor (AID 2282990; active = hit-call score of the fitted dose curve at least 0.9, where 1 is the maximum; inactive = score below 0.9). To be noted: HepG2, Attagene cis-reporter transcription factor activity; actives raise or lower the signal. An outline of the steps:
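HepG2, transient MRTU transfection (cis promoters, endogenous TFs); 24 h dosing; TriZol RNA → oligo(dT) RT → PCR → 6-FAM primer extension → HpaI cut → CE. Bidirectional fit vs DMSO.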

Test [13] has as its target Glucocorticoid receptor (Homo sapiens) (UniProt P04150). The experiment in a line: ATG_GR_TRANS: Attagene TRANS-FACTORIAL HepG2 Assay for human Glucocorticoid Receptor (GR) (AID 2282978).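 Note: activators score as hits since higher reporter transcript over DMSO is fitted.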 Conditions: HepG2 Attagene TRANS GR reporter, mRNA transcription. An outline of the steps: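 Readout is reporter transcript from a chimeric GR-Gal4 acting on GAL4-UAS in transfected human HepG2 liver cells after 24 h exposure, quantified by RT-PCR and capillary electrophoresis. Activation fitted upward against DMSO.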

The target in test [14] is Bile acid receptor (Homo sapiens) (UniProt Q96RI1). Kind of test: ATG_FXR_TRANS: Attagene TRANS-FACTORIAL HepG2 Assay for Farnesoid X Receptor (FXR) (AID 2282979).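 Note: hits raise reporter mRNA above DMSO so AC50 marks FXR activation.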 Conditions: HepG2 Attagene TRANS FXR-GAL4 reporter transcription. The method in brief: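 Read-out: fluorescent reporter transcripts quantified by capillary electrophoresis after RT-PCR of total RNA. Source cells were HepG2 transiently carrying chimeric NR-GAL4 plus GAL4-UAS reporter units, dosed 24 h. Activity fitted upward relative to DMSO baseline.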
Sequence of Bile acid receptor (Homo sapiens) (Q96RI1 whole entry, looked up, the tested form may be a part): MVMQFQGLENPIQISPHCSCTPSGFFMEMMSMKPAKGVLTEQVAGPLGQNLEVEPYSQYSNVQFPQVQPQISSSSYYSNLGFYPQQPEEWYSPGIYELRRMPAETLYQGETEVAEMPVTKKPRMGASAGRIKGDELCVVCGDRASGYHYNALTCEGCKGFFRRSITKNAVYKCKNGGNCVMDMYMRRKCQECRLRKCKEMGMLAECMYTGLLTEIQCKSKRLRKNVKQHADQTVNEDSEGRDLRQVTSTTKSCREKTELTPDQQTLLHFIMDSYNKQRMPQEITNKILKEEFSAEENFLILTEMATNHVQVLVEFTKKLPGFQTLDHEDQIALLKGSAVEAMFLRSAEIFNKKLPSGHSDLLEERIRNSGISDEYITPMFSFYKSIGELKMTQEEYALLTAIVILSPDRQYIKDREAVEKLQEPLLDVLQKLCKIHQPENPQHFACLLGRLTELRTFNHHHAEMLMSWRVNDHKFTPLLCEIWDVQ

For test [15], the target named is Hepatocyte nuclear factor 4-alpha (Homo sapiens) (UniProt P41235). The experiment in a line: ATG_HNF4a_TRANS: Attagene TRANS-FACTORIAL HepG2 Assay for human Hepatocyte Nuclear Factor 4 alpha (HNF4a) (AID 2282982). Conditions: HepG2 HNF4a transactivation reporter, mRNA readout. The method in brief: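 Transfected HepG2 reporter cells are dosed for 24 h; reporter RNA is reverse-transcribed, amplified, fluorescently labelled and HpaI-digested before CE sizing. Positive-direction fit against DMSO.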
Sequence of Hepatocyte nuclear factor 4-alpha (Homo sapiens) (P41235 whole entry, looked up): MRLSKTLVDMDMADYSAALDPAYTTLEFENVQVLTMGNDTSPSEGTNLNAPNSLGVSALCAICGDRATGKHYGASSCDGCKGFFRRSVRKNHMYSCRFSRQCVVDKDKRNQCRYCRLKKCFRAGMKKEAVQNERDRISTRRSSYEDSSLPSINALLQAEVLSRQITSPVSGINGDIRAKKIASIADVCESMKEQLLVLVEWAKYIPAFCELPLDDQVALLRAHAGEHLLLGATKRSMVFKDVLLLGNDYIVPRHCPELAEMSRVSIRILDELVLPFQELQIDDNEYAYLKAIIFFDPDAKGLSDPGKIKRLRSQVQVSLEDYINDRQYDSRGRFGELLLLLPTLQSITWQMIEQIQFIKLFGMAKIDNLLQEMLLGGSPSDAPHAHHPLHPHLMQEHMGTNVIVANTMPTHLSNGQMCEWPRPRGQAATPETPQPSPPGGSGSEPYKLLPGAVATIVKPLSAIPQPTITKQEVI

A short description of test [16]: ATG_M_32_TRANS: Attagene TRANS-FACTORIAL HepG2 Assay for M32 Transcription Factor (Internal Marker) (AID 2282984).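 Note: transcript level of a background control reporter unit measured by RT-PCR and capillary electrophoresis.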 To be noted: HepG2 Attagene TRANS M32 internal marker reporter. The method in brief: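 Using transiently transfected HepG2 cells exposed to test chemicals for 24 h, reporter transcripts are converted to labelled cDNA fragments and quantified by capillary electrophoresis. DMSO defines the activity baseline.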

Test [17] in a line: ATG_M_19_TRANS: Attagene TRANS-FACTORIAL HepG2 Assay for M19 Transcription Factor (Internal Marker) (AID 2282974). To be noted: HepG2 Attagene TRANS-FACTORIAL M19 internal marker reporter. An outline of the steps: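 Background-control readout: after 24 h chemical exposure of transfected HepG2 carrying GAL4-driven reporter units, RNA was reverse-transcribed, amplified, fluorescently labeled and sized by capillary electrophoresis; gain-of-signal fit against DMSO.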

Test [18] in a line: ATG_GAL4_TRANS: Attagene TRANS-FACTORIAL HepG2 Assay for GAL4 (Internal Marker) (AID 2282976). Conditions: HepG2 Attagene TRANS GAL4 internal marker reporter. An outline of the steps: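 RT-PCR/capillary electrophoresis readout of reporter mRNA. HepG2, transient MRTU transfection (GAL4-UAS reporters), 24 h compound exposure. Background-control endpoint, positive direction vs DMSO baseline.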

Test [19] addresses Estrogen receptor (Homo sapiens) (UniProt P03372). Kind of test: ATG_ERa_TRANS: Attagene TRANS-FACTORIAL HepG2 Assay for human Estrogen Receptor alpha (ERa) (AID 2282970). Conditions: HepG2 Attagene TRANS ERa GAL4 reporter, mRNA. An outline of the steps:
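After 24 h of compound treatment, RNA from HepG2 cells bearing transfected GAL4-UAS reporter constructs is converted to cDNA, amplified and fluorescently labelled. Capillary electrophoresis resolves the ERa-linked reporter; DMSO serves as negative control.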

In test [20] the target is Steroid hormone receptor ERR1 (Homo sapiens) (UniProt P11474). The experiment in a line: ATG_ERRa_TRANS: Attagene TRANS-FACTORIAL HepG2 Assay for human Estrogen-Related Receptor alpha (ERRa) (AID 2282971). To be noted: HepG2 Attagene TRANS reporter, ERRa transactivation. The method in brief: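 Transfected HepG2, 24 h dosing, ERRa-Gal4 chimera driving GAL4-UAS reporter. Readout: reporter mRNA via RT-PCR plus capillary electrophoresis (fluorescence). Positive direction vs DMSO control.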

Sequence of Nuclear respiratory factor 1 (Homo sapiens) (Q16656 whole entry, looked up): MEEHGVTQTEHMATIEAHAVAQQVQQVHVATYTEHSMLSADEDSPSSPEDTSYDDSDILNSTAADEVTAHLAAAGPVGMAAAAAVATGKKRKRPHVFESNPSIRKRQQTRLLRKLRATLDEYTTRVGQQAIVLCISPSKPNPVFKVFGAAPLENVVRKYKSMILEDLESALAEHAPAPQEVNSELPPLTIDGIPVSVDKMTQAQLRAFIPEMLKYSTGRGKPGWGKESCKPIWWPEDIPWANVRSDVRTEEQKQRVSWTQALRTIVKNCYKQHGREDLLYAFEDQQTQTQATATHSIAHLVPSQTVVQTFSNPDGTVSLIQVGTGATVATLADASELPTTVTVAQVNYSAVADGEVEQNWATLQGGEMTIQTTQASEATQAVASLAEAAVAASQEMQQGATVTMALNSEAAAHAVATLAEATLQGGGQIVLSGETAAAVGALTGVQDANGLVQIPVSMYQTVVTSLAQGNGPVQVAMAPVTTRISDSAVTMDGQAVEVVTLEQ
Sequence of Myc proto-oncogene protein (Homo sapiens) (P01106 whole entry, looked up): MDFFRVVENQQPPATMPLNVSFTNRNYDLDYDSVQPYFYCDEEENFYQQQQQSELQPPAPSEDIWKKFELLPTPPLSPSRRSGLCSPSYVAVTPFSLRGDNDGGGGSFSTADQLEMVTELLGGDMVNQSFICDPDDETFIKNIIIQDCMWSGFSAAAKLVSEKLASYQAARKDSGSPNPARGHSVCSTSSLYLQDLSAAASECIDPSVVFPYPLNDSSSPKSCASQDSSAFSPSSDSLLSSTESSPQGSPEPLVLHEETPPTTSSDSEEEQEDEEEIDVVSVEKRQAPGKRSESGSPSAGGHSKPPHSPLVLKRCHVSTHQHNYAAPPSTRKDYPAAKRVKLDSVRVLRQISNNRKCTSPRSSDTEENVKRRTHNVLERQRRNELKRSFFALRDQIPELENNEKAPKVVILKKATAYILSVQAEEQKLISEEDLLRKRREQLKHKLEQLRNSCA
Sequence of Oxysterols receptor LXR-beta (Homo sapiens) (P55055 whole entry, looked up, the tested form may be a part): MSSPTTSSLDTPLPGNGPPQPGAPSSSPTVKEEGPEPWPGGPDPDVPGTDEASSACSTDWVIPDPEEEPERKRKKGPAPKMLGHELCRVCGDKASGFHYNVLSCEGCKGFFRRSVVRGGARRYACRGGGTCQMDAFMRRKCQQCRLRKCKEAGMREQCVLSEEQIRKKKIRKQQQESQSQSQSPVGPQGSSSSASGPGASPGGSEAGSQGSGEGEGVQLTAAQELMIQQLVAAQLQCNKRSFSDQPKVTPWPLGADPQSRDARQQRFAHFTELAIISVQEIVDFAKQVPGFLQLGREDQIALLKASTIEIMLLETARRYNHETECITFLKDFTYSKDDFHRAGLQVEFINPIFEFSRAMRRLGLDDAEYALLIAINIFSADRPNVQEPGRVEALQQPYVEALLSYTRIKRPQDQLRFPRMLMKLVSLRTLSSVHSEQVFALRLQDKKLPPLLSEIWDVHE
Sequence of Transcriptional activator Myb (Homo sapiens) (P10242 whole entry, looked up): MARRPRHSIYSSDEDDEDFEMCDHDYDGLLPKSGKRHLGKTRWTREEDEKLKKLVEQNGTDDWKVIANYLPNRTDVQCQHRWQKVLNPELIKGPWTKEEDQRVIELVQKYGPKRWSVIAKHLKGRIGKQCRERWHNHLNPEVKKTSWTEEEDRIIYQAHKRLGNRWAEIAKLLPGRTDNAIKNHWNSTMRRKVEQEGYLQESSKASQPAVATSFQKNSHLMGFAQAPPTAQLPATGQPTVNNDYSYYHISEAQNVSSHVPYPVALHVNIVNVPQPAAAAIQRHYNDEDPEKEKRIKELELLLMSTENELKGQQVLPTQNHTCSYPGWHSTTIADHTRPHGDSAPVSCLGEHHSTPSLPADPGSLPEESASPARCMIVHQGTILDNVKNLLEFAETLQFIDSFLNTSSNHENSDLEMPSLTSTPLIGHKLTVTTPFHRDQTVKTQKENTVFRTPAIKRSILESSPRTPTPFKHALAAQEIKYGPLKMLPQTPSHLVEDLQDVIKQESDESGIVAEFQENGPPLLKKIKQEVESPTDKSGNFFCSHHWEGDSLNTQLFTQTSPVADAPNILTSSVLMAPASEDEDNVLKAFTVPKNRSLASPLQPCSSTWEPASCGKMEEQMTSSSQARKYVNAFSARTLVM
Sequence of Glucocorticoid receptor (Homo sapiens) (P04150 whole entry, looked up, the tested form may be a part): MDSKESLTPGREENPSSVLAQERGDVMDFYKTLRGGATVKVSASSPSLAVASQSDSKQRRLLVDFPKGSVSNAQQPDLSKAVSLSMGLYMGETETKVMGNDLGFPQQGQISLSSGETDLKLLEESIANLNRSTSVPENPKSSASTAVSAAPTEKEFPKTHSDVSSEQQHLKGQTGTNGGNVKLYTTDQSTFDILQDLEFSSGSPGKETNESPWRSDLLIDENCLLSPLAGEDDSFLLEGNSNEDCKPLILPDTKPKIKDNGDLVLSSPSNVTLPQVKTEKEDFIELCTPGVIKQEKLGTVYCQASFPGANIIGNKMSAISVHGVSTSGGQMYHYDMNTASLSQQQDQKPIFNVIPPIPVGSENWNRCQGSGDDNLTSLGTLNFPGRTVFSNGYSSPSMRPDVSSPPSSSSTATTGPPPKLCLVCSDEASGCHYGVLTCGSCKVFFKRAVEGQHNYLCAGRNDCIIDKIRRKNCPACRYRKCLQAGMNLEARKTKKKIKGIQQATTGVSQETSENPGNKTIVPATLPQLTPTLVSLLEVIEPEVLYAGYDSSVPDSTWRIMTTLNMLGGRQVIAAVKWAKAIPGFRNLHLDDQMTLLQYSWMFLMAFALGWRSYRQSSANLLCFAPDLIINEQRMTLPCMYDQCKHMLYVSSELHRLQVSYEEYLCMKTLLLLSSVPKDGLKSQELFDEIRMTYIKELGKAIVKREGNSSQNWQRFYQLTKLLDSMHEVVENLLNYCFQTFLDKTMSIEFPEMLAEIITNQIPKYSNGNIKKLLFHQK
Sequence of X-box-binding protein 1 (Homo sapiens) (P17861 whole entry, looked up): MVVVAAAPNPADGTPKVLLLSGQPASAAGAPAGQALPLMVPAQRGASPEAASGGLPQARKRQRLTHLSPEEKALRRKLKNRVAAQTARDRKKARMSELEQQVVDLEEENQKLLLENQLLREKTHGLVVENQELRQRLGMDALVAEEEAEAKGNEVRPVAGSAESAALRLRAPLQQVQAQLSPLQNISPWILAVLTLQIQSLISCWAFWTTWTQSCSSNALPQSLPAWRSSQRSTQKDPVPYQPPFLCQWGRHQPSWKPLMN

Take `C[CH2][Hg][S]c1ccccc1C(=O)O`: the compound was called inactive in test [1], in test [3], in test [4], in test [5], in test [6] and in [7]. For the same compound, the result in [8], in test [10] and in test [12] was inactive. The AC50 in test [2] is 2.7 µM (active); in test [9], 3.89 µM (active); in [11] it was 1.58 µM (active).

With `c1cc[c]([Sb]([c]2ccccc2)[c]2ccccc2)cc1`, the call in test [1], in test [2], in [3], in [13], in [14] and in test [15] was inactive. For the same compound, the outcome in test [16], in [9], in [10], in test [11] and in test [12] was inactive. Moreover, in [8], the AC50 was 17.5 µM (active).

As to `CC(C)(C#N)N=NC(C)(C)C#N`, the result in test [1], in test [2], in test [17], in test [13], in test [5] and in test [6] was inactive. Also, the compound was called inactive in test [16], in test [8], in test [9], in test [11] and in test [12].

As to `C#CCO`, the compound was called inactive in [1], in test [2], in test [18], in [6], in test [16] and in test [9]. For the same compound, the compound was called inactive in [10], in [11] and in test [12].

With `CCCCCCCCCCCCc1cccc(S(=O)(=O)O)c1`, the outcome in [1], in [2], in test [7], in [8], in [9] and in test [10] was inactive. Moreover, the compound was classed as inactive in test [11] and in test [12].

For the compound `Oc1c(Cl)cc(Cl)cc1Cl`, the compound was classed as inactive in test [1], in test [2], in test [6], in test [7], in [16] and in test [9]. In test [12], the result was inactive.

As for `Nc1ncn[nH]1`, the result in [1], in test [2], in test [7], in test [9], in test [10] and in test [11] was inactive. In addition, the result in test [12] was inactive.

On to `O=[N+]([O-])c1ccc(Nc2ccccc2)cc1`, for which the result in test [19], in test [2], in [4], in test [13], in [14] and in [6] was inactive. Also, the compound was called inactive in test [15], in test [8], in test [9], in test [10], in test [11] and in [12].

On to `C=CC(=O)OCC(COC(=O)C=C)(COC(=O)C=C)COC(=O)C=C`, for which the call in test [19], in test [20], in [14], in test [7], in [10] and in test [11] was inactive. Also, the result in [12] was inactive. Besides, the values for the AC50 in test [2], in test [4] and in [9] were 8.13 µM (active), 100 µM (active) and 24.5 µM (active), respectively.

Turning to `CCCCCCCCCCBr`, in [19], the AC50 is 33.3 µM (active). The compound was called inactive in test [2], in test [17], in test [4], in test [13], in [5] and in test [15]. Further, the compound was classed as inactive in test [16], in [8], in test [9], in test [11] and in [12].
